Results: PubChem BioAssay (EPA / NIEHS)
Active and inactive are the calls of the source. Rule for the calls: active = hit-call score of the fitted dose curve at least 0.9, where 1 is the maximum; inactive = score below 0.9.

Assays:
Settings in all cases: mRNA level, 48 h; actives raise or lower the signal
[1] = read-out: solute carrier (SLCO1B1), SLCO1B1 (gene 10599); experiment: LTEA_HepaRG_SLCO1B1: Life Technologies and Expression Analysis (LTEA) Assay for solute carrier (SLCO1B1) using HepaRG (AID 2283530)
Outline: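 Human HepaRG cultures treated for 48 h with an eight-concentration half-log series topping at 100 uM; SLCO1B1 measured by qRT-PCR and fitted bidirectionally relative to DMSO.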

[2] = read-out: sulfotransferase 2A1 (SULT2A1), SULT2A1 (gene 6822); experiment: LTEA_HepaRG_SULT2A1: Life Technologies and Expression Analysis (LTEA) Assay for sulfotransferase 2A1 (SULT2A1) using HepaRG (AID 2283531)
Outline: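 Gene-expression endpoint in a human liver cell line: SULT2A1 mRNA change after 48 h chemical treatment, curves fitted in both directions relative to 0.5% DMSO vehicle. Concentrations spanned eight half-log steps from 100 uM.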

[3] = read-out: Transforming Growth Factor (TGFA), TGFA (gene 7039); experiment: LTEA_HepaRG_TGFA: Life Technologies and Expression Analysis (LTEA) Assay for Transforming Growth Factor (TGFA) using HepaRG (AID 2283532)
Outline: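 Gene expression of TGFA was quantified by qRT-PCR after human HepaRG cells were treated for 48 h with test chemicals (eight concentrations, highest 100 uM, 0.5% DMSO). Activity in either direction was fitted relative to DMSO.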

[4] = read-out: Transforming Growth Factor (TGFB1), TGFB1 (gene 7040); experiment: LTEA_HepaRG_TGFB1: Life Technologies and Expression Analysis (LTEA) Assay for Transforming Growth Factor (TGFB1) Transporter using HepaRG (AID 2283533)
Outline: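 Eight-point concentration-response (max 100 uM, half-log) in HepaRG under serum-free induction conditions, 48 h. TGFB1 mRNA by qRT-PCR, housekeeping-normalized.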

[5] = read-out: TIMP1, TIMP1 (gene 7076); experiment: LTEA_HepaRG_TIMP1: Life Technologies and Expression Analysis (LTEA) Assay for TIMP1 using HepaRG (AID 2283534)
Outline: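 TIMP1 induction or repression in HepaRG cells after 48 h chemical exposure (eight concentrations, highest 100 uM), assessed by normalized qRT-PCR with bidirectional fitting to DMSO controls.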

[6] = read-out: Tumor necrosis factor receptor 1 (TNFRSF1A), TNFRSF1A (gene 7132); experiment: LTEA_HepaRG_TNFRSF1A: Life Technologies and Expression Analysis (LTEA) Assay for Tumor necrosis factor receptor 1 (TNFRSF1A) using HepaRG (AID 2283535)
Outline: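 Assay uses 48 h chemical treatment of differentiated HepaRG monolayers, tested in duplicate at eight concentrations from 100 uM downward in 0.5% DMSO. mRNA is normalized to ACTB, GAPDH and POLR2A, with induction or suppression fitted relative to vehicle.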

[7] = read-out: Thyroid Hormone Responsive (THRSP), THRSP (gene 7069); experiment: LTEA_HepaRG_THRSP: Life Technologies and Expression Analysis (LTEA) Assay for Thyroid Hormone Responsive (THRSP) using HepaRG (AID 2283536)
Outline: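 Cell model: human HepaRG, approx. 100,000 cells/well, 0.5% DMSO vehicle. Exposure lasts 48 h; phenobarbital 1 mM serves as induction positive control. Gene expression is measured by qRT-PCR against three endogenous control genes.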

[8] = read-out: UDP glucuronosyltransferase (UGT1A1), UGT1A1 (gene 54658); experiment: LTEA_HepaRG_UGT1A1: Life Technologies and Expression Analysis (LTEA) Assay for UDP glucuronosyltransferase (UGT1A1) using HepaRG (AID 2283538)
Outline: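 Cells are plated, cultured 48 h, switched to serum-free induction medium, then dosed 48 h at eight concentrations (max 100 uM, 0.5% DMSO). RNA is isolated and UGT1A1 expression measured by qRT-PCR; changes versus DMSO are fitted in both directions.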

[9] = read-out: Cellular tumor antigen p53 (Homo sapiens) (UniProt P04637); experiment: LTEA_HepaRG_TP53: Life Technologies and Expression Analysis (LTEA) Assay for Tumor Protein P53 (TP53) using HepaRG (AID 2283537)
Outline: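 HepaRG, 48 h exposure, top 100 uM, half-log 8-point, 0.5% DMSO vehicle, duplicates. Read: TP53 mRNA by TaqMan qRT-PCR, normalised to ACTB/GAPDH/POLR2A; bidirectional fit vs DMSO.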

[10] = read-out: UDP glucuronosyltransferase (UGT1A6), UGT1A6 (gene 54578); experiment: LTEA_HepaRG_UGT1A6: Life Technologies and Expression Analysis (LTEA) Assay for UDP glucuronosyltransferase (UGT1A6) using HepaRG (AID 2283539)
Outline: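 Measures mRNA change in HepaRG hepatic cells exposed 48 h to chemicals (eight-point, maximum 100 uM, 0.5% DMSO vehicle) in serum-free induction medium. Expression normalized to endogenous controls; DMSO served as negative control and baseline.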

Measured: AC50

Chain of Cellular tumor antigen p53 (Homo sapiens) (P04637 whole entry, looked up): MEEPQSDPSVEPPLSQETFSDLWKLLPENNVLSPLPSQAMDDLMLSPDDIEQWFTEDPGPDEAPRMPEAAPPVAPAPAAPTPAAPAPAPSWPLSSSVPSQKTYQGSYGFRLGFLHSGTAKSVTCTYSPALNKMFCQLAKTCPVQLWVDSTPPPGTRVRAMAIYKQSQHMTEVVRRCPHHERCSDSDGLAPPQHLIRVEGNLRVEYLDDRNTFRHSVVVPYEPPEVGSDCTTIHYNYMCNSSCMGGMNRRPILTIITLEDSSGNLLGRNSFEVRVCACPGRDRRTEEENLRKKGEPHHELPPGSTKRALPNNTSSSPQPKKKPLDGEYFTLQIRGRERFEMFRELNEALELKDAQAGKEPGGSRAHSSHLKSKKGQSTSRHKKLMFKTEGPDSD

O=Cc1ccco1
not listed: [9] | [10]
inactive: all other assays above

COP(=S)(OC)SCN1C(=O)c2ccccc2C1=O
not listed: [10]
inactive: all other assays above

COC(=O)c1ccccc1N
not listed: [9]
inactive: all other assays above

c1ccc(NNc2ccccc2)cc1
not listed: [9] | [10]
inactive: all other assays above

[As]#[In]
not listed: [9]
inactive: all other assays above

N#CC(Br)(Br)C(N)=O
inactive: all assays above

Clc1ccc(C(c2ccc(Cl)cc2)C(Cl)(Cl)Cl)cc1
active: [8] 2.03 µM
not listed: [7] | [10]
inactive: all other assays above

Cc1ccc(N)cc1
not listed: [9] | [10]
inactive: all other assays above

ClCCOCCCl
not listed: [9] | [10]
inactive: all other assays above

CCCCCOC(=O)c1ccccc1C(=O)OCCCCC
inactive: all assays above

O=C1CCCO1
active: [6] 77 µM | [9] 50 µM | [10] 50 µM
not listed: [7]
inactive: all other assays above

Nc1ccc(Cl)cc1N
active: [1] 20.9 µM | [2] 35.4 µM | [3] 16.1 µM | [4] 12.9 µM | [6] 50 µM | [7] 19.3 µM | [8] 37.8 µM | [10] 54.9 µM
inactive: [5]

COC(=O)Nc1nc2ccccc2[nH]1
active: [8] 31.4 µM
inactive: all other assays above

O=[N+]([O-])c1ccc(Oc2ccc(Cl)cc2Cl)cc1
inactive: [1] | [2] | [3] | [4] | [5] | [6]

Oc1ccc2ccc3cccc4ccc1c2c34
not listed: [9] | [10]
inactive: all other assays above

Nc1ccc(Oc2ccc(N)cc2)cc1
active: [8] 78.9 µM
not listed: [9] | [10]
inactive: all other assays above

Nc1ccc([N+](=O)[O-])cc1
inactive: all assays above

Cc1cc(N=Nc2ccccc2C)ccc1N
active: [1] 3.57 µM | [2] 12.8 µM | [3] 12.6 µM | [4] 2.72 µM | [7] 1.41 µM | [8] 85.9 µM
inactive: [5] | [6]

Cc1ccc(N)c(N)c1
active: [8] 50 µM
not listed: [9]
inactive: all other assays above

CC(O)CCO (stereo not given)
not listed: [9]
inactive: all other assays above

Cc1ccc(N=C=O)cc1N=C=O
active: [2] 31.4 µM | [7] 19.3 µM
not listed: [9]
inactive: all other assays above

CC(C)(C)OOC(C)(C)CCC(C)(C)OOC(C)(C)C
not listed: [9] | [10]
inactive: all other assays above

c1ccc2c(c1)-c1cccc3cccc-2c13
active: [8] 16.1 µM
inactive: all other assays above

Nc1ccc(N=Nc2ccccc2)cc1
inactive: [3] | [9]
active: [1] 11.4 µM | [2] 22.4 µM | [4] 13.1 µM | [5] 50 µM | [6] 23.4 µM | [8] 13 µM | [10] 19.8 µM

CCC12COCN1COC2
not listed: [10]
inactive: all other assays above

[Cl-].[Cl-].[Hg+2]
not listed: [7] | [10]
inactive: all other assays above

Clc1ccccc1Cl
not listed: [9] | [10]
inactive: all other assays above

c1ccc(C2CO2)cc1 (stereo not given)
inactive: [1] | [2] | [3] | [4] | [6] | [8]

O=C(Oc1ccc(Br)cc1)N1CCN2CCC1CC2
not listed: [7]
inactive: all other assays above

CCCCCCCCCCCCCN1CC(C)OC(C)C1 (stereo not given)
not listed: [4] | [10]
inactive: all other assays above

CN(C)c1ccc(C(=O)c2ccc(N(C)C)cc2)cc1
active: [8] 13.2 µM
not listed: [7] | [9] | [10]
inactive: all other assays above

Nc1cc(Cl)cc(C(=O)O)c1Cl
not listed: [7] | [9] | [10]
inactive: all other assays above

CCN(CC)CCO
not listed: [4] | [9]
inactive: all other assays above

[O-][Cl+]O
not listed: [7]
inactive: all other assays above

C[C@]12C=CC3=C4CCC(=O)C=C4CC[C@H]3[C@@H]1CC[C@@H]2O
active: [1] 9.92 µM | [2] 81.8 µM | [7] 15.7 µM | [8] 1.01 µM
inactive: [3] | [5] | [6] | [10]

CC(C)(C)C(O)(CCc1ccc(Cl)cc1)Cn1cncn1 (stereo not given)
inactive: [1] | [3] | [5] | [6]
active: [2] 80.2 µM | [7] 12.7 µM | [9] 71.9 µM | [8] 1.32 µM

CC(C)(OOC(C)(C)c1ccccc1)c1ccccc1
active: [8] 24.4 µM
not listed: [4]
inactive: all other assays above

CCN(CC)N=O
not listed: [7] | [9]
inactive: all other assays above

CC(C)N(Cc1ccccc1)C(=O)C(C)(C)C
active: [8] 6.96 µM
not listed: [7] | [9]
inactive: all other assays above

CC(C)COC(=O)c1ccccc1C(=O)OCC(C)C
not listed: [7] | [9] | [10]
inactive: all other assays above

Clc1ccc(Cl)c(Cl)c1
inactive: [1] | [3] | [5] | [7] | [8]
active: [2] 83.5 µM | [6] 50 µM

CNC(=O)Oc1cccc2c1OC(C)(C)C2
active: [8] 3.38 µM
not listed: [7] | [9]
inactive: all other assays above

CCC(C)c1ccc(O)cc1 (stereo not given)
not listed: [4]
inactive: all other assays above

CC(C)(O)c1cnn2c(-c3ccc(F)c(-c4c(F)cccc4C#N)c3)cnc2n1
active: [3] 12.6 µM | [8] 0.268 µM
not listed: [4] | [10]
inactive: all other assays above

O=C(O)C1C2CCC(O2)C1C(=O)O (stereo not given)
active: [1] 69 µM | [2] 76 µM | [4] 35.1 µM | [8] 50 µM
inactive: [3] | [5] | [6] | [10]

CCCCOC(=O)c1ccccc1C(=O)OCc1ccccc1
not listed: [7] | [9] | [10]
inactive: all other assays above

CCNS(=O)(=O)C(F)(F)C(F)(F)C(F)(F)C(F)(F)C(F)(F)C(F)(F)C(F)(F)C(F)(F)F
active: [1] 48.2 µM
not listed: [7] | [9] | [10]
inactive: all other assays above

COc1cc(C=O)cc2c1[C@H](COC(N)=O)[C@]1(OC(C)=O)ON2C[C@H]2[C@@H]1N2C(C)=O
inactive: [2] | [6] | [9] | [10]
active: [1] 0.733 µM | [3] 1.46 µM | [4] 3.38 µM | [5] 2.63 µM | [8] 24.6 µM

Cn1cc(-c2ccccc2)c(=O)c(-c2cccc(C(F)(F)F)c2)c1
active: [2] 9.92 µM | [8] 8.71 µM
not listed: [7]
inactive: all other assays above

Cc1ccc([N+](=O)[O-])cc1
active: [8] 8.26 µM
not listed: [7] | [9] | [10]
inactive: all other assays above
